Assay results reported in paper PMC5540273 (PLoS ONE, 2017).

Tests used:
Details in all cases: concentration: 1 μM, replicates: in singlicate; n = 1
[1] = test system: PLK2
[2] = test system: PLK3
[3] = test system: PLK4
[4] = test system: PRKCD
[5] = test system: PRKCE
[6] = test system: PRKCH
[7] = test system: PRKCI
[8] = test system: PRKCQ
[9] = test system: PRKD1
[10] = test system: PRKD2
[11] = test system: PRKD3
[12] = test system: PRKG1
[13] = test system: PRKG2
[14] = test system: T1, PRKR
T1 construct: gene EIF2AK2

[15] = test system: PRKX
[16] = test system: PRP4
[17] = test system: T2, PYK2
T2 construct: gene PTK2B

[18] = test system: QSK
[19] = test system: RAF1
[20] = test system: RET
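Note: KINOMEscan kinase panel screen.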

Structure (SMILES) | %Inh [1] | %Inh [2] | %Inh [3] | %Inh [4] | %Inh [5] | %Inh [6] | %Inh [7] | %Inh [8] | %Inh [9] | %Inh [10] | %Inh [11] | %Inh [12] | %Inh [13] | %Inh [14] | %Inh [15] | %Inh [16] | %Inh [17] | %Inh [18] | %Inh [19] | %Inh [20]
Nc1ncnc2scc(-c3ccc(NC(=O)Cc4cc(F)ccc4F)cc3)c12.O=C(O)C(F)(F)F [SB-731254-M] | 66% | 47% | 35% | 27% | 2% | 34% | 43% | 3% | 0% | 0% | 14% | 0% | 0% | 15% | 14% | 26% | 21% | 32% | 10% | 23%
Cc1ccc(Nc2ccnc(Nc3ccc(C)c(F)c3)n2)cc1O.Cl [GW582868] | 0% | 3% | 0% | 0% | 6% | 0% | 25% | 0% | 0% | 0% | 0% | 0% | 0% | 0% | 0% | 27% | 1% | 0% | 12% | 67%
CSc1ccc(NC2=C(c3ccc(Cl)cc3)C(=O)NC2=O)cc1 [SB-317658] | 6% | 0% | 30% | 4% | 0% | 2% | 8% | 0% | 17% | 0% | 0% | 6% | 0% | 0% | 0% | 0% | 0% | 0% | 13% | 7%
Cn1cc(-c2cnc(N)c3c(-c4ccc5c(c4)CCN5C(=O)Cc4ccccc4)csc23)cn1 [GSK2593074] | 41% | 16% | 19% | 9% | 0% | 0% | 0% | 0% | 6% | 0% | 0% | 0% | 0% | 8% | 0% | 0% | 6% | 1% | 0% | 34%
Cn1cc(-c2ccc3c(c2)CCN3C(=O)Cc2cc(F)cc(C(F)(F)F)c2)c2c(N)ncnc21 [GSK2635225] | 3% | 0% | 0% | 18% | 1% | 0% | 0% | 17% | 0% | 14% | 18% | 0% | 16% | 15% | 6% | 16% | 0% | 10% | 11% | 35%
Cc1cccc(Nc2nc(N[C@H]3CCCC[C@H]3N)ncc2C(N)=O)c1.Cl [GSK986310] | 0% | 0% | 16% | 53% | 56% | 43% | 28% | 53% | 50% | 56% | 58% | 20% | 0% | 30% | 25% | 1% | 71% | 18% | 3% | 76%
Cc1ccc(O)cc1Nc1ccnc2ccc(C(C)(C)C)cc12 [GW856805] | 29% | 15% | 27% | 17% | 31% | 3% | 39% | 0% | 0% | 13% | 30% | 20% | 29% | 0% | 17% | 0% | 9% | 22% | 14% | 96%
COc1cc(Nc2nccc(N3CCC(NS(=O)(=O)c4ccc(NC(C)=O)cc4)CC3)n2)cc(OC)c1OC [GSK1379825] | 0% | 29% | 27% | 0% | 14% | 35% | 19% | 26% | 0% | 0% | 0% | 5% | 0% | 0% | 15% | 18% | 37% | 20% | 60% | 30%
COc1cccc2c(-c3ccncc3)c(-c3ccc(F)cc3)nn12 [GW468513] | 0% | 0% | 0% | 6% | 25% | 30% | 26% | 41% | 29% | 20% | 43% | 0% | 0% | 0% | 10% | 25% | 12% | 0% | 33% | 22%
CC(C)NCC(Cc1ccccc1)NC(=O)c1cc(Br)c(-c2ccnc3[nH]ccc23)s1.Cl.Cl (centres unmarked) [GSK1383281] | 13% | 38% | 90.1% | 84% | 89% | 82% | 19% | 50% | 75% | 71% | 81% | 98.8% | 98.8% | 16% | 96.5% | 24% | 17% | 5% | 0% | 66%
